The list is not random: actives were taken first. Their share in the collection is about 1.7%.
GLP-1R agonist = qHTS of GLP-1 Receptor Agonists; HEK293 GLP-1R CRE-luciferase, luminescence, 4-6 h; cells express a hypersensitive GLP-1R form; Potency, µM (series often up to 45.6 µM), for the others: at the top dose activation, hits mostly activators; 380,000 tested, 0.007% active; note: % of control where 0% means no effect
Target sequence (P43220 whole entry, looked up): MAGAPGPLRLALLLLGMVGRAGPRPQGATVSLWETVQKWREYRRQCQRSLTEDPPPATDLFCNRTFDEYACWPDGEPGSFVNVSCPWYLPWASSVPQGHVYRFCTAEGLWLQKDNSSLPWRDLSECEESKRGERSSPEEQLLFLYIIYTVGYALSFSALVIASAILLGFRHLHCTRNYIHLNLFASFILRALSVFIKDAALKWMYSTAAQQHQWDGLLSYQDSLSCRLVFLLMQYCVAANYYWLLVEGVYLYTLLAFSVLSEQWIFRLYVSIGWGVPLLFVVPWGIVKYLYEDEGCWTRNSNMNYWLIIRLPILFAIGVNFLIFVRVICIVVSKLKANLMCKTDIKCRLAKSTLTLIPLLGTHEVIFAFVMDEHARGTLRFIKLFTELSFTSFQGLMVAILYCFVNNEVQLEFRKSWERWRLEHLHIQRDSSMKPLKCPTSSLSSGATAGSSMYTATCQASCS
PTHR1 agonist = qHTS for PTHR1 Agonists: Primary Screen | 410,000 tested, 0.075% active | Potency, µM (highest dose often 115 µM), without a hit: at the top dose activation, usual class: activators | Parathyroid hormone/parathyroid hormone-related peptide receptor (Homo sapiens), Q03431 | HEK293 GP2 PTHR1 cells, GloSensor cAMP luminescence, 1 h; note: nearly all actives have a fitted effect of over 55% in size
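HEK-293-derived GP2 cells expressing PTHR1 and a GloSensor cAMP reporter, 3,000/well, plated overnight, given luciferin plus IBMX (each 0.5 mM as added) for 1 h at 37 °C, then compound for 1 h at 37 °C. Luminescence was read after 15 min at room temperature.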
GLP1R cytotox = qHTS of GLP-1 Receptor Inverse Agonists: Cytotox Screen | HEK293 cAMP-luciferase reporter cells, luminescence, 24 h | Potency, µM (series often up to 38.3 µM), without a hit: top-dose activity change, negative = inhibition, usual class: inhibitors | 410,000 tested, 0.13% active | AID 624418, 2012;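 note: loss of luciferase light is scored as toxicity; % is set by controls: 0 for no effect and ±100 for the full control effect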
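1536-well qHTS counterscreen of the MLSMR; 200 cells/uL, 12 h pre-incubation, 23 nL cpd, 24 h at 37 deg C 5% CO2, luciferase detection reagent, 12 min RT, luminescence. Inhibition = undesired.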
GLP-1R inv ag = qHTS of GLP-1 Receptor Inverse Agonists (Inhibition Mode); HEK293 GLP-1R CRE-luciferase, luminescence, 24 h; GLP-1R form is constitutively active; Glucagon-like peptide 1 receptor (Homo sapiens), P43220; 410,000 tested, 1.6% active; AID 624417, 2012; Potency, µM (series often up to 38.3 µM), inactives show at the top dose activity change, negative = inhibition, most hits filed as inhibitors; note: % is set by controls: 0 for no effect and ±100 for the full control effect; nearly all actives have a fitted effect of over 55% in size
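Stable HEK293 clone (constitutively active GLP-1R + cAMP-response luciferase); 200 cells/uL plated, 12 h pre-culture, compound 24 hr, 37 deg C/5% CO2; detection reagent 12 min RT; luminescence.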
RGS4 inh = Inhibitors of Regulator of G Protein Signaling (RGS) 4: qHTS | Regulator of G-protein signaling 4 (Homo sapiens), P49798 | Transcreener GDP fluorescence polarization, RGS4-accelerated GTP hydrolysis | Potency, µM (series often up to 114 µM), for the others: top-dose activity change, negative = inhibition, actives largely listed as inhibitors | 390,000 tested, 0.039% active | AID 504845, 2011; note: % is set by controls: 0 for no effect and ±100 for the full control effect; nearly all actives have a fitted effect of over 75% in size
Target sequence (P49798 whole entry, looked up): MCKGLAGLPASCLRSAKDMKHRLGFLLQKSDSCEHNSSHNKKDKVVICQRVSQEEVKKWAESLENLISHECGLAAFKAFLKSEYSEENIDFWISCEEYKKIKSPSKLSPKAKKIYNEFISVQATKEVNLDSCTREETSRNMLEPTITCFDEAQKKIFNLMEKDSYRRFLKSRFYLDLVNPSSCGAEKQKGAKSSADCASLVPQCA
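MLSMR compounds (23 nl, pin-transferred) preincubated 10 min at room temperature with a 500nM (2x) first reagent, then RGS4 at 900nM (2x) plus Transcreener GDP mix added; fluorescence polarization (620/688 nm) read before and after 90 min at 30 °C.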
Active calls of the source: *. Calls come from the whole dose curve; as a rule, active = well fitted curve in the direction sought with a large enough effect; inconclusive = small, poorly fitted or top-dose-only effect, or another doubt; inactive = no such curve, though single readings can be large; an effect the other way counts as inactive or inconclusive. Potency is the fitted concentration of half-maximal effect.

For C[C@H](O)[C@@H]1C(=O)N2CCc3ccc(N4CCN(C)CC4)cc3[C@@H]2C[C@@H]1N(C)C(=O)NC1CCCCC1 the results were GLP-1R agonist 0%, PTHR1 agonist inactive, GLP1R cytotox -9%, GLP-1R inv ag -3% and RGS4 inh -17%.
`CCCCN(CC)C(=O)c1nn(C)c2c1CSc1ccccc1-2` gave PTHR1 agonist -26%, GLP1R cytotox -2%, GLP-1R inv ag -21% and RGS4 inh -33%.
`CCCc1ccc2oc(C(=O)NCCN3CCCC(O)C3)c(C)c2c1` (stereo not given) gave GLP-1R agonist 21%, PTHR1 agonist inactive, GLP1R cytotox 4%, GLP-1R inv ag 10µM* and RGS4 inh -1%.
Screening CCCC[C@@H]1CNCCN1CCc1cc(C(F)(F)F)cc(C(F)(F)F)c1 returned GLP-1R agonist -7%, PTHR1 agonist -3%, GLP1R cytotox inconclusive, GLP-1R inv ag 11µM* and RGS4 inh -10%.
CC1(C(=O)Nc2cccc3c2CCCC3)CCN1C(=O)CCC1CCCC1 (stereo not given) was read as GLP-1R agonist 23%, PTHR1 agonist -46%, GLP1R cytotox -2% and GLP-1R inv ag 11µM*.
For CN1CCN(c2nc(-c3ccccc3)c3cc(Cl)ccc3n2)CC1 the results were GLP-1R agonist 1%, PTHR1 agonist inactive, GLP1R cytotox 117%, GLP-1R inv ag -33% and RGS4 inh -19%.
Screening COc1ccc(NC(=O)CSc2nc3nc(C)c(Cc4ccc(C)cc4)c(C)n3n2)cc1OC returned PTHR1 agonist inactive, GLP1R cytotox 15%, GLP-1R inv ag 20% and RGS4 inh 8%.
`COc1ccc2c(Cl)c(-c3nnc(SCC(N)=O)n3C)sc2c1` gave GLP-1R agonist 2%, PTHR1 agonist inactive, GLP1R cytotox -25%, GLP-1R inv ag -8% and RGS4 inh 15%.
Cc1ccc(S(=O)(=O)N(CC(=O)NC2CC3CCC2C3)c2ccccc2)cc1 (stereo not given) was read as GLP-1R agonist -1%, PTHR1 agonist -11%, GLP1R cytotox 5% and GLP-1R inv ag inconclusive.
Screening CCCN(Cc1cccs1)C(=O)Nc1ccc(F)c(Cl)c1 returned PTHR1 agonist -75%, GLP1R cytotox 1%, GLP-1R inv ag inconclusive and RGS4 inh -3%.
For CCCN(Cc1cccs1)C(=O)Nc1cc(C)ccc1OC the results were PTHR1 agonist -42%, GLP1R cytotox 12%, GLP-1R inv ag inconclusive and RGS4 inh -6%.
Screening CC(=O)c1nccs1 returned GLP-1R agonist -2%, PTHR1 agonist -24%, GLP1R cytotox 3%, GLP-1R inv ag 8% and RGS4 inh -10%.
Nc1nc(N)c2cc(Sc3ccc4ccccc4c3)ccc2n1 was read as GLP-1R agonist -8%, PTHR1 agonist -34%, GLP1R cytotox inconclusive, GLP-1R inv ag 10µM* and RGS4 inh -25%.
For Cc1sc2ncnc(SC(C)C(=O)N3c4ccccc4Sc4ccccc43)c2c1C (stereo not given) the results were GLP-1R agonist 0%, PTHR1 agonist inactive, GLP1R cytotox -12%, GLP-1R inv ag 8.9µM* and RGS4 inh -16%.
Screening CCCCCCC(C)OC(=O)Nc1cccc2ccccc12 (stereo not given) returned GLP-1R agonist 9%, PTHR1 agonist inactive, GLP1R cytotox 21%, GLP-1R inv ag 8.9µM* and RGS4 inh 5%.
For Cc1cccc2[nH]c3c(N4CC=C(c5ccc(F)cc5)CC4)ncnc3c12 the results were GLP-1R agonist -1%, PTHR1 agonist -94%, GLP1R cytotox -56%, GLP-1R inv ag 10µM* and RGS4 inh -10%.
Cc1cccc(C(=O)NCC(c2ccco2)N2CCc3ccccc32)c1 (stereo not given) was read as GLP-1R agonist 16%, PTHR1 agonist -22%, GLP1R cytotox -8%, GLP-1R inv ag inconclusive and RGS4 inh -10%.
Cc1cc(NC(=O)Nc2nnc(N(C)Cc3ccccc3)s2)ccc1Br was read as PTHR1 agonist inactive, GLP1R cytotox 0%, GLP-1R inv ag -2% and RGS4 inh 1%.
CC(/C=N/NC(=O)Cn1nccc1C)=C\c1ccc(C(C)C)cc1 was read as GLP-1R agonist 13%, PTHR1 agonist -6%, GLP1R cytotox -1%, GLP-1R inv ag 11µM* and RGS4 inh 18%.
For CCOc1ccc2nc(NS(=O)(=O)Cc3ccccc3)sc2c1 the results were GLP-1R agonist 4%, PTHR1 agonist inactive, GLP1R cytotox inconclusive, GLP-1R inv ag 10µM* and RGS4 inh -23%.
For CCCCCOC(=O)CC(C(=O)OCCCCC)N1CCCCC1 (stereo not given) the results were GLP-1R agonist 10%, PTHR1 agonist inactive, GLP1R cytotox 12%, GLP-1R inv ag 13µM* and RGS4 inh 17%.
Screening Cc1nn(C(C)C(=O)NCc2ccc(OC(C)C)cc2)c(=O)c2c1sc1ccccc12 (stereo not given) returned PTHR1 agonist inconclusive, GLP1R cytotox 17%, GLP-1R inv ag -19% and RGS4 inh 23%.
For COC(=O)[C@@]12C[C@@H](CC(=O)NCc3cccs3)C(=O)N(Cc3cccc4ccccc34)C1=CCC(C)(C)C2 the results were PTHR1 agonist -13%, GLP1R cytotox 1% and GLP-1R inv ag 11µM*.
Cc1ccc(NC(=O)COc2ccccc2)cc1S(=O)(=O)N1CCCCCC1 was read as GLP-1R agonist 5%, PTHR1 agonist -41%, GLP1R cytotox 4%, GLP-1R inv ag inconclusive and RGS4 inh 9%.
Screening O=c1c2ccccc2oc2ccc(C#CC3(O)CCCCC3)cc12 returned GLP-1R agonist -1%, PTHR1 agonist -28%, GLP1R cytotox -27%, GLP-1R inv ag 7.1µM* and RGS4 inh -4%.
`CCOC(=O)N1CCN(C(=O)CN2C(=O)NC(C)(c3ccc4ccccc4c3)C2=O)CC1` (stereo not given) gave GLP-1R agonist 1%, PTHR1 agonist -19%, GLP1R cytotox 4%, GLP-1R inv ag -1% and RGS4 inh -3%.

Source: PubChem BioAssay (National Center for Advancing Translational Sciences (NCATS))
